Source: PubChem BioAssay (NCATS)
Where “and” joins values, the source holds several entries; their conditions need not be identical. Equal values may be shown once. Results filed as inconclusive are left out. Calls of active or inactive are those of the source. Unless noted, calls come from the whole dose curve; as a rule, active = well fitted curve in the direction sought with a large enough effect; inconclusive = small, poorly fitted or top-dose-only effect, or another doubt; inactive = no such curve, though single readings can be large; an effect the other way counts as inactive or inconclusive.

How the values were obtained:
[1] = qHTS assay for small molecule disruptors of the mitochondrial membrane potential - 1 hr assay (AID 651754; calls by dose curve; note: % is set by controls: 0 for no effect and ±100 for the full control effect; nearly all actives have a fitted effect of over 35% in size)
Outline: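 HepG2 cells, attached overnight at 37C, were exposed to compound or DMSO vehicle for 1 hr at 37C, 5% CO2, then stained with Mito-MPS dye for 30 min. Red aggregate versus green monomer fluorescence reports membrane potential.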

[2] = qHTS assay for small molecule disruptors of the mitochondrial membrane potential - 5 hr assay (AID 651755; calls by dose curve; note: % is set by controls: 0 for no effect and ±100 for the full control effect; nearly all actives have a fitted effect of over 40% in size)
Outline: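 HepG2 cells, attached overnight at 37C, were exposed to compound or DMSO for 5 hr at 37C, 5% CO2. Mito-MPS dye was then added for 30 min, and fluorescence read at 490/535 nm (monomers) and 540/590 nm (aggregates).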

[3] = biological target: Tumor necrosis factor (Homo sapiens) (UniProt P01375); assay: qHTS assay to identify small molecules that stimulate Tumor Necrosis Factor-alpha (TNF-alpha) secretion (AID 651757; active = well fitted curve in the direction sought with a large enough effect in the signal ratio; the % refers to the signal ratio; note: 0% is about no effect)
Outline: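 THP-1 cells were exposed to compounds for 17 hrs at 37 C, after which secreted TNF-alpha was measured by homogeneous HTRF (TR-FRET) using cryptate- and XL665-labeled anti-TNF-alpha antibodies, read after 3 hr at room temperature.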

[4] = qHTS assay to identify small molecules that stimulate interleukin-8 (IL-8) secretion (AID 651758; active = well fitted activation curve with a large enough effect in the signal ratio; the % refers to the signal ratio; note: 0% is about no effect)
Outline: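 THP-1, 2000 cells/well; cpd 16 h, 37 C; add cryptate + XL665 anti-IL-8 Abs; RT 1-3 h; TR-FRET read.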

[5] = qHTS assay for environmental chemicals that activate the Aryl hydrocarbon Receptor (AhR) signaling pathway (AID 651777); details: 1A2-DRE human hepatoma cells, luciferase, 24 h; activation: stronger effect = higher value; note: % of control where 0% means no effect; nearly all actives have a fitted effect of over 15% in size
Outline: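 1A2-DRE human hepatoma reporter line; 1,200 cells/well; cmpd or DMSO 24 h, 37 C/5% CO2; One-Glo 30 min RT; luciferase lum.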

[6] = biological target: Nuclear receptor ROR-gamma (Homo sapiens) (UniProt P51449); assay: qHTS assay for small molecule antagonists of the retinoid-related orphan receptor gamma (ROR-gamma) signaling pathway (AID 651802); note: series mostly up to about 92 µM; % is set by controls: 0 for no effect and ±100 for the full control effect; nearly all actives have a fitted effect of over 60% in size
Outline: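 CHO cells carrying TET-inducible ROR-gamma and an ROR response element–luciferase reporter were exposed to compound, then induced with doxycycline. After 16hr at 37C, luminescence was read; lower signal indicates antagonism.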

[7] = qHTS assay for small molecule agonists of the antioxidant response element (ARE) signaling pathway measured by Nrf2-dependant transcriptional activity (AID 720636; active = well fitted curve in the direction sought with a large enough effect in the repeat runs; an effect the other way counts as inactive or inconclusive;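 note: HepG2 cells with an ARE-driven luciferase reporter; % of control where 0% means no effect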)
Outline: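 Cells: ARE-luc HepG2 with Nrf2-responsive luciferase. Medium contained 1% dialyzed FBS. Compound exposure lasted 16 hr at 37 C and 5% CO2, followed by ONE-Glo luciferase detection.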

[8] = qHTS assay for small molecule antagonists of the retinoid-related orphan receptor gamma (ROR-gamma) signaling pathway - cell viability counter screen (AID 720652; active = well fitted curve in the direction sought with a large enough effect in the repeat runs; an effect the other way counts as inactive or inconclusive;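 note: series mostly up to about 92 µM; compound exposure lasted 16 hr before ATP read; % is set by controls: 0 for no effect and ±100 for the full control effect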)
Outline: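 Counter screen in CHO cells carrying TET-inducible ROR-gamma and an ROR response element-luciferase reporter; cells plated 5 hr, compound pinned, doxycycline added, then 16 hr at 37 C. Viability read as intracellular ATP by CellTiter-Glo luminescence.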

[9] = qHTS assay for small molecule agonists of the antioxidant response element (ARE) signaling pathway measured by Nrf2-dependant transcriptional activity - cell viability counter screen (AID 720653; active = well fitted curve in the direction sought with a large enough effect in the repeat runs; an effect the other way counts as inactive or inconclusive; note: % is set by controls: 0 for no effect and ±100 for the full control effect); details: ARE-bla HepG2 viability, CellTiter-Glo ATP luminescence, 16 h; stronger effect = lower value
Outline: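 ARE-bla HepG2 cells (2,000/well) rested 5 hrs at 37C/5% CO2, then exposed to compounds in DMSO for 16 hrs. Viability was read in the same wells as intracellular ATP by luminescence, 30 min at room temperature after reagent addition.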

[10] = qHTS assay for cell viability of HEK293 cells (AID 743288); details: ATP luminescence (CellTiter-Glo), 18 h, stronger effect = lower value; note: % is set by controls: 0 for no effect and ±100 for the full control effect; nearly all actives have a fitted effect of over 50% in size
Outline: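 Parental HEK293 cells were seeded at 2,000 cells/well, rested at least 5 h at 37 C, then exposed to compounds in DMSO for 18 h at 37 C. Viability was read as ATP-dependent luciferase luminescence after 30 min at room temperature.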

[11] = qHTS assay for cell viability of the p53RE-bla HCT-116 cell line (AID 743292); note: % is set by controls: 0 for no effect and ±100 for the full control effect; nearly all actives have a fitted effect of over 55% in size
Outline: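 HCT-116 p53RE-bla cells seeded 4,000/well; 5 h at 37 C; compound (DMSO) added; 16 h at 37 C; CellTiter-Glo added, 30 min RT; luminescence read.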

[12] = biological target: Nuclear receptor subfamily 1 group I member 2 (Rattus norvegicus) (UniProt Q9R1A7); assay: qHTS assay for small molecule activators of the rat pregnane X receptor (rPXR) signaling pathway (AID 651751; call rule not given here; note: 0% is about no effect); details: rPXR reporter cells, luciferase (One-Glo), 24 h
[13] = qHTS assay for small molecule activators of the human pregnane X receptor (PXR) signaling pathway (AID 720659; call rule not given here; note: 0% is about no effect)
[14] = biological target: Peroxisome proliferator-activated receptor alpha (Homo sapiens) (UniProt Q07869); assay: qHTS assay for small molecule agonists of the peroxisome proliferator-activated receptor alpha (PPARalpha) signaling pathway (AID 651778); details: PathHunter PPARalpha complementation, chemiluminescence, 6 h; stronger effect = higher value; note: % of control where 0% means no effect
Outline: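 Cells plated at 2,000/well and held overnight at 37 C, 5% CO2, then compound added by pin tool for 6 hr; after PathHunter detection reagent and 60 min at room temperature, chemiluminescence from enzyme complementation was read.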

Nuclear receptor subfamily 1 group I member 2 (Rattus norvegicus), sequence (Q9R1A7 whole entry, looked up): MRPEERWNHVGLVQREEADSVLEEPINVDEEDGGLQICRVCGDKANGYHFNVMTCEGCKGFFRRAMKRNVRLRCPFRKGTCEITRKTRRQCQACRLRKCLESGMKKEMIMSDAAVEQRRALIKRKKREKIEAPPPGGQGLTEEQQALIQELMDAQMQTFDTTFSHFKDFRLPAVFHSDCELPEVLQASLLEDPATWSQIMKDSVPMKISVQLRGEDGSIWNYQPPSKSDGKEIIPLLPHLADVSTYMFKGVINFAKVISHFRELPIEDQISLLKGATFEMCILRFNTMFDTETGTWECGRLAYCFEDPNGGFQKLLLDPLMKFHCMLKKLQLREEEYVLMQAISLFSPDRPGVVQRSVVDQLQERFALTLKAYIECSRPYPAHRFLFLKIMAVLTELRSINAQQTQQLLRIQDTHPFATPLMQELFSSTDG
Peroxisome proliferator-activated receptor alpha (Homo sapiens), sequence (Q07869 whole entry, looked up): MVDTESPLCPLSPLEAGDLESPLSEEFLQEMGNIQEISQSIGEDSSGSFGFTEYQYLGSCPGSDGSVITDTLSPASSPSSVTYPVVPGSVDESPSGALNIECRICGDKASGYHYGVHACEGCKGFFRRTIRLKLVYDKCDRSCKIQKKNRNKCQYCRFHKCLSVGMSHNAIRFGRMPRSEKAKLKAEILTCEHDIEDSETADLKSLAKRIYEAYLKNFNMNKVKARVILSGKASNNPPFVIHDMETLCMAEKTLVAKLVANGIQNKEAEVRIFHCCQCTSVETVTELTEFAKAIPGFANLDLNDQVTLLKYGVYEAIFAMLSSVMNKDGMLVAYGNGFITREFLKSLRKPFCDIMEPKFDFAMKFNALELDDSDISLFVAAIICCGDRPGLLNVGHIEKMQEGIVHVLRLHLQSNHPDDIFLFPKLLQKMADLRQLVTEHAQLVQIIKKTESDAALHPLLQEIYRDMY
Tumor necrosis factor (Homo sapiens), sequence (P01375 whole entry, looked up): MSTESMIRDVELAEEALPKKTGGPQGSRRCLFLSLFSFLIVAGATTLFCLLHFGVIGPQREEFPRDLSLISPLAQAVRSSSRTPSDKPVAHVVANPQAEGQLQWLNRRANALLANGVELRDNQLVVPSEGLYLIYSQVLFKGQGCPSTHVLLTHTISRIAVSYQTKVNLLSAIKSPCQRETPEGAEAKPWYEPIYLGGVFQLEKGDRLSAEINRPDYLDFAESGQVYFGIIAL
Nuclear receptor ROR-gamma (Homo sapiens), sequence (P51449 whole entry, looked up): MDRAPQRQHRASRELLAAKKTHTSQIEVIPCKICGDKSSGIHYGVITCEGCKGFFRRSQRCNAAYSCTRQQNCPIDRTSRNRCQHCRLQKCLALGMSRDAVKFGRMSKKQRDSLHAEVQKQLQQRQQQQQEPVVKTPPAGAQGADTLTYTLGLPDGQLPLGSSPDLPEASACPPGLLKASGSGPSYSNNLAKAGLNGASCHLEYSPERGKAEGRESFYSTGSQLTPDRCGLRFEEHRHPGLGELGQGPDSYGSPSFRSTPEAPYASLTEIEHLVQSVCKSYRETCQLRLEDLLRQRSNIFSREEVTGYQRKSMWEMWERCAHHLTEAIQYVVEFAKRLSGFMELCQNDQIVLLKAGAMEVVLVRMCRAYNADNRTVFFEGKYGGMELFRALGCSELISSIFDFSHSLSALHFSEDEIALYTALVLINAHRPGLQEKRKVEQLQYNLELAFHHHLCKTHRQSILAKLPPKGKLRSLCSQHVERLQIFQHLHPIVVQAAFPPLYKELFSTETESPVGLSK

CCCCCNCCCCC
inactive: Potency [1] | Potency [2] | Potency [3] | Potency [4] | activation [5] 0.294% and -0.372% | Potency [6] | outcome [7] | Potency [8] | max response [9] -0.347% and -3.31% | max response [10] 0.935% and 1.64% | Potency [11] | max response [12] 7.61% and 1.33% | outcome [13]

Cc1ccc(N(C)C)cc1
inactive: Potency [1] | Potency [2] | Potency [3] | Potency [4] | activation [5] 6.07% | max response [14] 2.84% | outcome [7] | Potency [8] | max response [9] -14.6% | max response [10] -14.6% | Potency [11] | max response [12] 1.14% | outcome [13]

COC(=O)CC#N
inactive: Potency [1] | Potency [2] | Potency [3] | Potency [4] | activation [5] -0.763% | max response [14] -2.71% | Potency [6] | outcome [7] | Potency [8] | max response [9] -4.65% | max response [10] 6.11% | Potency [11] | max response [12] -1.86% | outcome [13]

Cc1cc(C)cc([N+](=O)[O-])c1
inactive: Potency [1] | Potency [2] | Potency [3] | Potency [4] | activation [5] 0.689% | max response [14] -0.421% | Potency [6] | outcome [7] | Potency [8] | max response [9] -11.8% | max response [10] 1.12% | Potency [11] | max response [12] 1.37% | outcome [13]

N#CC1(O)CCCCC1
inactive: Potency [1] | Potency [2] | Potency [3] | Potency [4] | activation [5] 2.1% | Potency [6] | outcome [7] | Potency [8] | max response [9] 5.72% | max response [10] 1.77% | Potency [11] | max response [12] 2.59%

C=CC(=O)NC(C)C
inactive: Potency [1] | Potency [2] | Potency [3] | Potency [4] | activation [5] -0.429% | max response [14] -6.08% | outcome [7] | Potency [8] | max response [9] -7.91% | max response [10] -0.14% | Potency [11] | max response [12] 3.94% | outcome [13]

CC(=O)c1nccs1
inactive: Potency [1] | Potency [2] | Potency [3] | Potency [4] | Potency [6] | outcome [7] | Potency [8] | max response [9] 25.7% | max response [10] -7.91% | Potency [11] | max response [12] 8.24% | outcome [13]

CC(C)C=O
inactive: Potency [1] | Potency [2] | Potency [3] | Potency [4] | activation [5] 0.299% | max response [14] -0.412% | Potency [6] | outcome [7] | Potency [8] | max response [9] -2.28% | max response [10] -10.3% | Potency [11] | max response [12] 1.58% | outcome [13]

O=Cc1ccc(Cl)cc1
inactive: Potency [1] | Potency [2] | Potency [3] | Potency [4] | max response [14] -4.56% | Potency [6] | outcome [7] | Potency [8] | max response [9] 7.47% | max response [10] -6.94% | Potency [11] | max response [12] -2.77% | outcome [13]

COc1ccccc1[N+](=O)[O-]
inactive: Potency [1] | Potency [2] | Potency [3] | activation [5] 0.316% and 0.0004% | max response [14] -1.42% and -1.21% | Potency [6] | outcome [7] | Potency [8] | max response [9] -18.6% and -4.26% | max response [10] -1.85% and -1.91% | Potency [11] | max response [12] 1.11% and 2.57% | outcome [13]

ClCCl
inactive: Potency [1] | Potency [2] | Potency [3] | activation [5] 0.008% | max response [14] -6.14% | Potency [6] | outcome [7] | Potency [8] | max response [9] 8.53% | max response [10] -3.33% | Potency [11] | max response [12] 1.89% | outcome [13]

CC(=O)OC(C)=O
inactive: Potency [1] | Potency [2] | Potency [3] | activation [5] 1.76% | max response [14] -5.07% | Potency [6] | outcome [7] | Potency [8] | max response [9] 5.05% | max response [10] 3.19% | Potency [11] | max response [12] 5.82% | outcome [13]

COC(=O)c1ccccc1
inactive: Potency [1] | Potency [2] | Potency [3] | activation [5] -0.388% | max response [14] -4.31% | Potency [6] | outcome [7] | Potency [8] | max response [9] 3.39% | max response [10] 2.22% | Potency [11] | max response [12] 0.652% | outcome [13]

CCNS(=O)(=O)c1ccc(C)cc1
inactive: Potency [1] | Potency [2] | Potency [3] | activation [5] -1.7% | max response [14] -3.34% | Potency [6] | outcome [7] | Potency [8] | max response [9] -1.66% | max response [10] -4.78% | Potency [11] | max response [12] 2.12% | outcome [13]

CCOC(C)(C)C
inactive: Potency [1] | Potency [2] | Potency [3] | activation [5] -0.13% | max response [14] -4.96% | Potency [6] | outcome [7] | Potency [8] | max response [9] -6.47% | max response [10] 9.83% | Potency [11] | max response [12] -4.12% | outcome [13]

c1ccc(Oc2ccccc2)cc1
inactive: Potency [1] | Potency [2] | Potency [3] | activation [5] -0.267% and -0.51% | max response [14] -7.64% and 0.0496% | Potency [6] | outcome [7] | Potency [8] | max response [9] 5.45% and -9.72% | max response [10] -1.32% and 1.9% | Potency [11] | max response [12] -0.536% and 5.2% | outcome [13]
